Source: PubChem
Sampled rows, rich in hits. Any-hit rate of the full collection: about 1.4%.
MCL1 BIM primary: inhibitors of MCL1 binding to BIM-BH3, primary screen, biochemical, fluorescence polarization | Induced myeloid leukemia cell differentiation protein Mcl-1 (Homo sapiens), Q07820 | GST-MCL1 / FITC-Bim-BH3 fluorescence polarization | inhibition, % at 10.9 µM | 0.68% of 320,000 active;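 active = inhibition above the mean inhibition of all tested compounds plus 3 SD, set per campaign, cut at about 40% in these data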;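 note: 0% = DMSO wells and 100% = unlabeled Bim-BH3 peptide control; higher means more loss of mP so more displacement of Bim peptide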
MEX-5 binding: MEX-5 zinc finger RNA-binding disruptors – biochemical, C. elegans, fluorescence polarization, MLPCN library, primary screen. Zinc finger protein mex-5 (Caenorhabditis elegans), Q9XUB2. MEX-5/FITC-TCR2 RNA binding; active compounds read low. activity score (negative = inhibition of binding), % at 10 µM. 0.38% of 300,000 active. AID 1832, 2009;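 active = inhibition past about -25% in most replicates, and total fluorescence under double the plate's negative control median, limit read from the data; inconclusive = replicates evenly split on the limit, or fluorescence at least double controls; inactive = too little inhibition in most replicates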;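 note: 0% = DMSO and -100% = 5 µM competing unlabeled TCR2 RNA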
BCLXL inh: inhibitors of human Bcl-xL, primary screen, biochemical, fluorescence polarization, HTS; inhibition, % at 10.9 µM; GST-Bcl-xL / FITC-Bim BH3 peptide fluorescence polarization; 0.7% of 320,000 active; Bcl-2-like protein 1 (Homo sapiens), Q07817; AID 2129, 2009;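 active = inhibition above the mean of all tested compounds plus 3 SD, cutoff set per campaign, cut at about 30% in these data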;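 note: 0% = DMSO wells and 100% = unlabeled Bim-BH3 peptide competitor; inhibitors lower millipolarization by displacing the labeled peptide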
Target sequence (Q07817 whole entry, looked up): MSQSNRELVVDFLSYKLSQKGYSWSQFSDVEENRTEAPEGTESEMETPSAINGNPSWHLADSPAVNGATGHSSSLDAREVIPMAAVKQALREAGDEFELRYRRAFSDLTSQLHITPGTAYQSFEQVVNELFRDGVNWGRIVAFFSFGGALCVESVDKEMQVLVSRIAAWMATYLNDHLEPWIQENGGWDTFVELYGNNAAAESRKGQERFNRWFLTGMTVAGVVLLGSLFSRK
eLon inh: inhibitors of E. coli Lon protease, primary screen, biochemical, fluorescence polarization; inhibition, % at 7.94 µM; AID 602123, 2011; purified E. coli Lon protease; 0.42% of 360,000 active; in the data active = inhibition above about 13%, passing the limit was not always enough;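 note: 0% = enzyme with probe and DMSO and 100% = no enzyme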
GLD-1 RNA inh: GLD-1/TGE RNA complex disruptors, primary screen, biochemical, fluorescence polarization; inhibition, % at 5.96 µM; Female germline-specific tumor suppressor gld-1 (Caenorhabditis elegans), Q17339; 0.44% of 320,000 active; purified GLD-1 + fluorescein TGE RNA;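 active = percent inhibition above a per-plate cutoff, the plate mean of test compounds plus 3 SD, cut at about 30% in these data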;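 note: 0% = DMSO wells with GLD-1 and probe and 100% = wells lacking GLD-1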
EBV gp42 block: Epstein-Barr virus gp42 inhibitors, primary screen, biochemical, uHTS, fluorescence polarization; AID 1085, 2008; 0.42% of 220,000 active; Glycoprotein 42 (Epstein-Barr virus (strain AG876)), Q1HVG2; Fluorescence polarization binding assay, mP read-out; inhibition, % (tested at 21.74 µM); in the data active = inhibition above about 50%
Target sequence (Q1HVG2 whole entry, looked up): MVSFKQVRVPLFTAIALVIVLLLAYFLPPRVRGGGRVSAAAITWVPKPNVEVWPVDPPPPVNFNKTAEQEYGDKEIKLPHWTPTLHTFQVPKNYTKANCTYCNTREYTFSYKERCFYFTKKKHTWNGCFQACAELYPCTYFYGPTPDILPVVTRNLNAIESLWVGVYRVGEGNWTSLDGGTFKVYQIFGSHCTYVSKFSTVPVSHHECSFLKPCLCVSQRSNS
The depositor's hits bear a star.

Screening CCOC(=O)C1CCCN(CC(O)COCc2ccccc2OC)C1 (stereo not given) returned MCL1 BIM primary -1, MEX-5 binding -2, BCLXL inh 1, eLon inh 9 and GLD-1 RNA inh -3.
For O=C(Cc1ccc([N+](=O)[O-])cc1)N/N=C/c1ccc([N+](=O)[O-])o1 the results were MCL1 BIM primary 2, MEX-5 binding 1, BCLXL inh 4, eLon inh -6, GLD-1 RNA inh -2 and EBV gp42 block -39.
Cc1cc2cc(CNC(=O)c3cc4ccccc4o3)ccc2n1C was read as MCL1 BIM primary 32, MEX-5 binding -2, BCLXL inh 31*, GLD-1 RNA inh 39* and EBV gp42 block 5.
Cc1ccc(CNC(=O)C2CCN(S(=O)(=O)c3c(C)noc3/C=C/N(C)C)CC2)cc1 was read as MCL1 BIM primary -34, MEX-5 binding -9, BCLXL inh -25, eLon inh -53 and GLD-1 RNA inh -20.
`CC1CN(C2CC(C)(C)NC(C)(C)C2)CCC1=O` (stereo not given) gave MCL1 BIM primary 13, MEX-5 binding -48*, BCLXL inh 7, eLon inh -6, GLD-1 RNA inh 1 and EBV gp42 block -30.
Cc1ccccc1NS(=O)(=O)c1cc(C(=O)N2CCCC2)ccc1C was read as MCL1 BIM primary 0, MEX-5 binding inconclusive, BCLXL inh 48*, eLon inh -3, GLD-1 RNA inh -2 and EBV gp42 block -15.
`O=C(NCCN1CCCC1)c1ccc2c(c1)N(Cc1ccccc1)C(=O)c1ccccc1S2(=O)=O` gave MCL1 BIM primary 8, MEX-5 binding -1, BCLXL inh 5, eLon inh -7 and GLD-1 RNA inh 3.
N#Cc1c2ccc(O)cc2n2ccccc12 was read as MCL1 BIM primary 44*, MEX-5 binding -7, BCLXL inh 45*, eLon inh 15, GLD-1 RNA inh 13 and EBV gp42 block 36.
For CN(C)C(=O)c1cn(-c2ccccc2)c(=O)c2ccccc12 the results were MCL1 BIM primary 0, MEX-5 binding 1, BCLXL inh -2, eLon inh -7, GLD-1 RNA inh 6 and EBV gp42 block -14.
`CCN(CC(=O)NCc1ccc(F)cc1)CC(=O)Nc1cc(S(=O)(=O)N(C)C)ccc1C` gave MCL1 BIM primary -11, BCLXL inh -10, eLon inh -3 and GLD-1 RNA inh -1.
`CN(Cc1ccccc1)C(=O)c1cnc(Cc2c[nH]c3ccccc23)c(I)c1` gave eLon inh -2.
`O=c1[nH]c2cc3c(cc2cc1CN(Cc1cccnc1)Cc1nnnn1Cc1ccco1)OCCO3` gave MCL1 BIM primary 44*, MEX-5 binding -3, BCLXL inh 34*, eLon inh 0, GLD-1 RNA inh 6 and EBV gp42 block -14.
Screening Oc1[nH]c2ccccc2c1N=NC(=S)N1CCOCC1 returned MCL1 BIM primary 7, MEX-5 binding -41*, BCLXL inh 0, eLon inh -1, GLD-1 RNA inh -2 and EBV gp42 block -7.
`CCOC(=O)/C=c1\s/c(=C\c2ccc3cc(OC)ccc3c2)c(=O)n1CC(=O)NCc1ccc2c(c1)OCO2` gave MCL1 BIM primary 3, MEX-5 binding -31*, BCLXL inh 7, eLon inh -5, GLD-1 RNA inh 3 and EBV gp42 block -42.
Screening Cc1cc(C)cc(OCC(=O)NCCc2nc3ccccc3[nH]2)c1 returned MCL1 BIM primary 10, MEX-5 binding -1, BCLXL inh 47*, eLon inh -4, GLD-1 RNA inh -5 and EBV gp42 block -21.
`COc1cc(C(=O)Nc2nc3ccccc3[nH]2)ccc1OC(F)F` gave MCL1 BIM primary -6, MEX-5 binding 2, BCLXL inh 73*, eLon inh 5, GLD-1 RNA inh 1 and EBV gp42 block -8.
`O=C(NC1CCCC1)C1c2ccccc2OCC(=O)N1Cc1cccnc1` (stereo not given) gave eLon inh -1.
